Assay outcomes from PubChem.
An excerpt weighted towards active compounds, which were near 2.6% of everything screened.
Platelet DG rel: inhibitors of platelet dense granule secretion, primary screen, cell-based, MLPCN, human platelets; human platelet-rich plasma, SFLLRN dense granule ATP release, luminescence; actives 0.22% (n = 300,000); inhibition, %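 (compounds screened at 7.5 µM in platelet-rich plasma)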; AID 1663, 2009;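 active = mean replicate score, as percent of positive control, at or above 50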
Exocytosis inh: LAMP-1 surface exposure blockers, TALL-104 cells – cell-based, flow cytometry, MLPCN library, primary screen | actives 0.66% (n = 360,000) | inhibition, % at 10 µM | TALL-104 LAMP-1 surface exposure; cells stimulated with thapsigargin and PMA | AID 651702, 2012;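 active = inhibition above about 55%, limit read from the data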
Rce1 inhib: yeast Rce1p protease inhibitors, primary screen, biochemical, fluorescence, cell-free homogeneous | calls only | CAAX prenyl protease 2 (Saccharomyces cerevisiae (strain ATCC 204508 / S288c)), Q03530 | actives 0.27% (n = 290,000) | yeast membranes, quenched prenylated peptide cleavage fluorescence;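 active = fall in fluorescence gain of 50% or more versus controls, with final raw signal at or below 3038400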
Target sequence (Q03530 whole entry, looked up): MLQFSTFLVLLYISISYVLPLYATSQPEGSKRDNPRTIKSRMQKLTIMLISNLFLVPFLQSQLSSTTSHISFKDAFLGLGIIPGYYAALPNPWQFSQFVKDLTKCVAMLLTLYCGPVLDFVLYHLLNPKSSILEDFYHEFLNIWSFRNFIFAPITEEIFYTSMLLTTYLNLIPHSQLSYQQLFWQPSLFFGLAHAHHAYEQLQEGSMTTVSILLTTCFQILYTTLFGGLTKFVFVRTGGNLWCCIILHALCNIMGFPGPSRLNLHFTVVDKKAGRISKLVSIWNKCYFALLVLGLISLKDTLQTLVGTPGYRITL
ABHD5-PLIN5 inh: ABHD5-PLIN5 interaction inhibitors, primary screen, cell lysate, split luciferase complementation, luminescence. AID 602281, 2012. Split G. princeps luciferase complementation, 4 h. actives 0.78% (n = 360,000). inhibition, % at 4 µM. Perilipin-5 (Homo sapiens) + 1-acylglycerol-3-phosphate O-acyltransferase ABHD5 (Homo …;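 active = inhibition above the mean inhibition across every tested compound plus 3 SD, cut at about 22% in these data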
PfM18AAP inh-1: PfM18AAP inhibitors, malaria aminopeptidase, primary screen, biochemical, QFRET, recombinant enzyme. actives 1.2% (n = 290,000). inhibition, % at 7.35 µM. M18 aspartyl aminopeptidase (Plasmodium falciparum 3D7). H-Glu-NHMec fluorogenic cleavage. AID 1822, 2009;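 active = inhibition above the campaign mean inhibition over all tested compounds plus 3 SD, cut at about 28% in these data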
PfM18AAP inh-2: PfM18AAP inhibitors, malaria aminopeptidase, confirmation, biochemical, QFRET, recombinant enzyme, triplicate; inhibition, % at 7.35 µM; actives 28% (n = 2,400); AID 2170, 2009; H-Glu-NHMec fluorogenic cleavage; shares compounds with PfM18AAP inh-1;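 active = mean inhibition over replicate wells above the hit cutoff set for the earlier primary screen, cut at about 29% in these data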
CTSL1 counter: cathepsin L1 inhibitors, retest, confirmation, counter-screen for PFM18AAP inhibitor project, biochemical, QFRET, triplicate; shares compounds with PfM18AAP inh-1; purified cathepsin L1, Z-Leu-Arg-MCA fluorescence; inhibition, % at 5.96 µM; 2,400 tested, under 10 active;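 active = average inhibition across replicates above the hit cutoff set in the earlier primary screen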
Large screens that a line does not name were inactive (follow-up assays come after a bar, where shown).

CN1C(=O)N(c2cccc3ccccc23)C(n2cncn2)C1(C)C (stereo not given)	PfM18AAP inh-1 81 | PfM18AAP inh-2 77 | CTSL1 counter inactive
COc1cc(/C=C/C(=O)Nc2nnc(CC(C)(C)C)s2)cc(OC)c1OC	PfM18AAP inh-1 34.3 | PfM18AAP inh-2 inactive | CTSL1 counter inactive
COc1cccc2c(SCC(=O)N/N=C/c3ccc(O)c(O)c3)cc(C)nc12	PfM18AAP inh-1 65.7 (no result: Rce1 inhib) | PfM18AAP inh-2 63.2 | CTSL1 counter inactive
Cc1ccccc1C(=O)Nc1c(C(=O)N(CCN(C)C)Cc2ccco2)oc2ccccc12	none
Cc1cccc(C2NC(=O)c3c(sc(C)c3C)N2)c1O (stereo not given)	PfM18AAP inh-1 51.9 | PfM18AAP inh-2 inactive | CTSL1 counter inactive
CC(/C=C/c1ccccc1)=N\Nc1nc(C)cc(C)n1	PfM18AAP inh-1 38.6 | PfM18AAP inh-2 inactive | CTSL1 counter inactive
CCOC(=O)Cn1cc(/C=C/[N+](=O)[O-])c2ccccc21	none
COc1cccc(C(=O)OCn2nnc3ccccc3c2=O)c1OC	none (no result: PfM18AAP inh-1)
CN1CCN(NC(=O)CN2C(=O)S/C(=C\c3c(Cl)cccc3Cl)C2=O)CC1	PfM18AAP inh-1 41.5 | PfM18AAP inh-2 inactive | CTSL1 counter inactive
C(=N\Nc1nn2cnnc2c2ccccc12)/c1ccco1	PfM18AAP inh-1 44 | PfM18AAP inh-2 inactive | CTSL1 counter inactive
COCCCNCCCOc1ccc(Cl)cc1Br	none
O=C(CNC(=O)c1ccc(Br)cc1)NCC(=O)OCC(=O)c1ccc(F)cc1	none (no result: Platelet DG rel)
CCN(c1ccc(C)c(C)c1)S(=O)(=O)c1ccc2c(c1)CCN2C(=O)CCC(=O)O	none
COc1ccc(-[n+]2c(C)cc(/C=C3\Sc4ccccc4N3C)cc2C)cc1	Exocytosis inh 61, PfM18AAP inh-1 45 | PfM18AAP inh-2 inactive | CTSL1 counter inactive
O=C(Nc1cccc(-c2cscn2)c1)C1CCN(Cc2ccccn2)CC1	none
Oc1ccc(/C=N/Nc2nn3cnnc3c3ccccc23)cc1	PfM18AAP inh-1 33 | PfM18AAP inh-2 inactive | CTSL1 counter inactive
C/C(=N\S(=O)(=O)c1ccc(C)cc1)N1CCN(S(=O)(=O)c2ccccc2)C1C(C)C (stereo not given)	none
S=C(NCCCN1CCOCC1)NCCCN1CCOCC1	PfM18AAP inh-1 39.4 | PfM18AAP inh-2 inactive | CTSL1 counter inactive
Cc1ccccc1NC(=S)C1=C(O)c2sccc2N(C)S1(=O)=O	PfM18AAP inh-1 33.2 | PfM18AAP inh-2 inactive | CTSL1 counter inactive
CC(C)(C)c1ccc(C(=O)O/N=C(\N)c2ccccn2)cc1	none
COc1ccc(NC(=O)C2Cc3c(-c4ccccc4Oc4ccccc4)ccnc3O2)cn1 (stereo not given)	none (no result: Platelet DG rel, Rce1 inhib, PfM18AAP inh-1)
COc1ccc(NS(=O)(=O)c2ccc3c(c2)n(C)c(=O)n3C)cc1	none
Cc1ccc(CN2CCN(/N=C/c3ccc(O)c(O)c3)CC2)cc1	PfM18AAP inh-1 64 (no result: Rce1 inhib) | PfM18AAP inh-2 38 | CTSL1 counter inactive
CC1CCC/C(=N/Nc2nc3ccccc3s2)C1 (stereo not given)	PfM18AAP inh-1 39 | PfM18AAP inh-2 inactive | CTSL1 counter inactive
Cc1ccc(C2NC(=O)c3c(sc(C)c3C)N2)c(O)c1 (stereo not given)	PfM18AAP inh-1 34.5 | PfM18AAP inh-2 inactive | CTSL1 counter inactive
COc1ccc(N/C=C2\C(=O)CCc3c2oc2cc(Cl)c(O)c(Cl)c32)cc1	none | PfM18AAP inh-2 inactive | CTSL1 counter inactive
COc1cc2ccccc2cc1C(=O)NCCCN1CCOCC1	none (no result: PfM18AAP inh-1)
CC(C)c1ccccc1-n1c(SCC(=O)N2CCN(c3ccccc3)CC2)nnc1-c1cccnc1	none
CCCCN=Cc1c(C)[nH]n(-c2ccccc2)c1=S	PfM18AAP inh-1 51 | PfM18AAP inh-2 inactive | CTSL1 counter inactive
CCOC(=O)C1=C(CNCc2ccc(F)cc2)NC(=O)NC1c1cccc([N+](=O)[O-])c1 (stereo not given)	none
CCOC(=O)c1c(CN(C)C)n(-c2ccc(C)cc2)c2cc(Br)c(O)cc12	PfM18AAP inh-1 37.6 | PfM18AAP inh-2 inactive | CTSL1 counter inactive
